Test results as given in PubChem BioAssay (Tox21).
“And” between values parts separate entries of the source, which are not always exact repeats. Identical values can stand only once. Records with an inconclusive call do not appear. The source holds several records for some structures; these can differ, active in one and inactive in another. The source made the active and inactive calls. Unless noted, the call rests on the fitted dose curve; in most records, active means well fitted curve in the direction sought with a large enough effect in the repeat runs; inconclusive means weak or mixed curves; inactive means no such curve, though single readings can be large; an effect the other way counts as inactive or inconclusive.

What was measured:
[1] = target: Luciferin 4-monooxygenase (Photinus pyralis) (UniProt P08659); experiment: qHTS assay to identify small molecule inhibitors of firefly luciferase (AID 1224835); further: nearly all actives have a fitted effect of over 25% in size; further: potency means the concentration at half of the fitted maximal effect
Procedure, shortened: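 Inhibition of purified Photinus luciferase is measured by luminescence. Substrate levels (D-luciferin, ATP) sit at their KM values. Each compound is tested in a concentration series.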

[2] = qHTS assay to identify small molecule antagonists of the constitutive androstane receptor (CAR) signaling pathway - cell viability counter screen (AID 1224837); further: nearly all actives have a fitted effect of over 45% in size; further: potency means the concentration at half of the fitted maximal effect; on activity change, negative = cytotoxicity: series mostly up to about 92 µM
Procedure, shortened: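 HepG2-CYP2B6-hCAR cells, 2500/well, 4 hr pre-incubation; compound titration, 15 conc.; CITCO 50 nM final; 23 hr, 37 C/5% CO2; CellTiter-Fluor, fluorescence intensity.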

[3] = target: Nuclear receptor subfamily 1 group I member 3 (Homo sapiens) (UniProt Q14994); experiment: qHTS assay to identify small molecule antagonists of the constitutive androstane receptor (CAR) signaling pathway (AID 1224838);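 further: HepG2 cells stably expressing hCAR with CYP2B6 luciferase reporter stimulated by CITCO; nearly all actives have a fitted effect of over 40% in size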
Procedure, shortened: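 HepG2-CYP2B6-hCAR cells; 4 h pre-incubation; cpd (15 conc) + CITCO 50 nM final; 24 h, 37 C/5% CO2; ONE-Glo, luminescence.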

[4] = target: Nuclear receptor subfamily 1 group I member 3 (Homo sapiens) (UniProt Q14994); experiment: qHTS assay to identify small molecule agonists of the constitutive androstane receptor (CAR) signaling pathway (AID 1224839); further: nearly all actives have a fitted effect of over 15% in size; further: potency means the concentration at half of the fitted maximal effect;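 on activation: HepG2 cells stably carrying human CAR and a CYP2B6 luciferase reporter; series mostly up to about 92 µM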
Procedure, shortened: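 Readout: firefly luciferase luminescence via ONE-Glo. System: HepG2 double-stable for hCAR and CYP2B6-2.2kb. Conditions: 15-point compound titration, PK11195 at 0.75 uM final, 24 h incubation.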

[5] = qHTS assay to identify small molecule antagonists of the estrogen related receptor signaling pathway with the pleiotropic PPARgamma coactivator (PGC) from Tox21 10K library (AID 1224841; call rule not given here; further: actives are mostly falling curves and most rising ones were filed inactive; nearly all actives have a fitted effect of over 50% in size; further: potency means the concentration at half of the fitted maximal effect; on activity, negative = inhibition: series mostly up to about 92 µM)
Procedure, shortened: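 PGC/ERR cell line, 2,000 cells/well; 6 h pre-incubation 37 C/5% CO2; compounds (DMSO) pinned in; 18 h, 37 C; One-Glo, 30 min RT; luminescence.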

[6] = qHTS assay to identify small molecule agonists of the estrogen related receptor signaling pathway with the pleiotropic PPARgamma coactivator (PGC) from Tox21 10K library (AID 1224842); further: nearly all actives have a fitted effect of over 15% in size; further: potency means the concentration at half of the fitted maximal effect
Procedure, shortened: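 Luminescence from One-Glo (30 min, room temperature) measured after PGC/ERR cells had 18 h at 37 C with pinned compound (23 nL in DMSO). Cells had been seeded at 2,000 per well and pre-incubated 6 h.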

[7] = target: Thyrotropin receptor (Homo sapiens) (UniProt P16473); experiment: qHTS assay to identify small molecule agonists of the thyroid stimulating hormone receptor (TSHR) signaling pathway (AID 1224843; calls by dose curve; further: nearly all actives have a fitted effect of over 45% in size; further: potency means the concentration at half of the fitted maximal effect)
Procedure, shortened: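 HEK293 cells stably bearing the thyrotropin receptor were plated at 800 cells/well and challenged with compound (30 min, RT). Accumulated cAMP was quantified via cAMP-d2 competing for cryptate-tagged antibody.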

[8] = qHTS assay to identify small molecule agonists of the constitutive androstane receptor (CAR) signaling pathway - cell viability counter screen (AID 1224836); further: series mostly up to about 92 µM; nearly all actives have a fitted effect of over 45% in size
Procedure, shortened: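 Double-stable HepG2 hepatoma cells (hCAR plus CYP2B6-2.2kb) are treated for 23 h at 37 C with test compounds in 15-point concentration series. PK11195 at 0.75 uM final is co-added. Cell viability is quantified by CellTiter-Fluor.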

[9] = qHTS assay to identify small molecule antagonists of the estrogen related receptor signaling pathway with the pleiotropic PPARgamma coactivator (PGC) from Tox21 10K library - cell viability counter screen (AID 1224840; active means well fitted cell-killing curve with a large enough effect in the repeat runs, not every such curve was filed as active; further: nearly all actives have a fitted effect of over 40% in size; further: potency means the concentration at half of the fitted maximal effect)
Procedure, shortened: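 PGC/ERR cells, 2,000/well; 6 h pre-incubation 37 C/5% CO2; cpd in DMSO via pin tool; 17.5 h 37 C; CellTiter-Fluor, 30 min; fluorescence.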
On the % scale 0 is the no-effect control and ±100 the full control effect.

Chain of Thyrotropin receptor (Homo sapiens) (P16473 whole entry, looked up): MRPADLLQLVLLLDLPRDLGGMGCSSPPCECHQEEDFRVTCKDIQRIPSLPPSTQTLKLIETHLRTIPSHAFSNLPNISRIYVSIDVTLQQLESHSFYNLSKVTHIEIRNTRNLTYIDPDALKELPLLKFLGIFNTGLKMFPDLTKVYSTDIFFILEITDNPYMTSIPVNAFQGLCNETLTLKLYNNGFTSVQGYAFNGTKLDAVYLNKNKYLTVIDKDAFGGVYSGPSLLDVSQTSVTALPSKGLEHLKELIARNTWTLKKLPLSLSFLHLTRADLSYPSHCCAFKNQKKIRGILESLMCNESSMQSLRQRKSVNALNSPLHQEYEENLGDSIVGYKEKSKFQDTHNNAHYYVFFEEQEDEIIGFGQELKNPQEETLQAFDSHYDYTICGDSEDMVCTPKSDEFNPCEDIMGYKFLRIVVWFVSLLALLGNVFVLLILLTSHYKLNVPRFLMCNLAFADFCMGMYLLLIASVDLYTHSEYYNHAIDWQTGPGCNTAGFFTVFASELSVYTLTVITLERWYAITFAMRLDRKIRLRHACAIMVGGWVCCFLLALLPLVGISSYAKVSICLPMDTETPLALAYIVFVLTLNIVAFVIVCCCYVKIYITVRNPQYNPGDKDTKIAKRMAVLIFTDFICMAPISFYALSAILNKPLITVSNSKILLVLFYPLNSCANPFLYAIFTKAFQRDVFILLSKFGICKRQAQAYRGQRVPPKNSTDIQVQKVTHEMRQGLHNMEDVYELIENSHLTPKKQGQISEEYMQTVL
Chain of Nuclear receptor subfamily 1 group I member 3 (Homo sapiens) (Q14994 whole entry, looked up): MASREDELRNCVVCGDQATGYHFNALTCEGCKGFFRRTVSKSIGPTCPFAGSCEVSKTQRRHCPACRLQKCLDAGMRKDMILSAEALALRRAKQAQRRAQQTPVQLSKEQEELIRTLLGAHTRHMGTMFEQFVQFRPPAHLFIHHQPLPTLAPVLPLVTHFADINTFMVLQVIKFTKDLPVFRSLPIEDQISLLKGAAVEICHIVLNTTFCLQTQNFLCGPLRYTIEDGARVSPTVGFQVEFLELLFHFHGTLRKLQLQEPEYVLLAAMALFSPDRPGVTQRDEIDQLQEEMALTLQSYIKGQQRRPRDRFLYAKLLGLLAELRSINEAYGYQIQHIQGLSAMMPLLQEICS
Chain of Luciferin 4-monooxygenase (Photinus pyralis) (P08659 whole entry, looked up): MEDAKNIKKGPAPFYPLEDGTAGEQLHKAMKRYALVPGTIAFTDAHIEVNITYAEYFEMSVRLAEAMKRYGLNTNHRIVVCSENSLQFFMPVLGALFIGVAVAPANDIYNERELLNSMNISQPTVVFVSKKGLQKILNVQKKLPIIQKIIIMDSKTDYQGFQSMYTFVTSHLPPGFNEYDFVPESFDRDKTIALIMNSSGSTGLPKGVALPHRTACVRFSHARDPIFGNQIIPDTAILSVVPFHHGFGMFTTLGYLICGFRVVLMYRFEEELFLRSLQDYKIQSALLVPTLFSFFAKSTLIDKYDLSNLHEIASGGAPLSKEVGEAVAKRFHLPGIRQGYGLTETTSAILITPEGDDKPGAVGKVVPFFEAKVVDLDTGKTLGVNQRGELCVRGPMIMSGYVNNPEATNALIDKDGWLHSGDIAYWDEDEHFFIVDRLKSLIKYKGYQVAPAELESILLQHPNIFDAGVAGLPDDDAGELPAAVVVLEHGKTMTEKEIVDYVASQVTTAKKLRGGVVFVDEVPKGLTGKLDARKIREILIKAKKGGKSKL

CN(C)[C@@H](CCOc1cccc2ccccc12)c1ccccc1
inactive: Potency [1] | Potency [2] | Potency [3] | Potency [4] | Potency [5] | Potency [6]
active: Potency [7] 33.5 µM

Cc1cc(C(C#N)c2ccc(Cl)cc2)c(Cl)cc1NC(=O)c1cc(I)cc(I)c1O (stereo unspecified)
inactive: Potency [1] | Potency [8] | Potency [2] | Potency [9] | Potency [6]

Cc1ccc(-c2ccccc2)cc1
inactive: Potency [8] | Potency [2] | Potency [3] | Potency [4] | Potency [9] | Potency [5] | Potency [6] | Potency [7]

Cc1c(C)c2c(c(C)c1OC(=O)c1cccnc1)CC[C@@](C)(CCC[C@H](C)CCC[C@H](C)CCCC(C)C)O2
inactive: Potency [1] | Potency [8] | Potency [2] | Potency [9] | Potency [5] | Potency [6] | Potency [7]

CCCCCC/C=C\CCCCCCCC(=O)O
inactive: Potency [8] | Potency [2] | Potency [3] | Potency [4] | Potency [9] | Potency [7]

OC12N=C(c3ccccc3)SC1Cc1cc(Cl)ccc12 (stereo unspecified)
active: Potency [1] 35.6 µM | Potency [6] 8.63 µM
inactive: Potency [8] | Potency [2] | Potency [5]

O=C1OC2(c3ccc(O)cc3Oc3cc(O)ccc32)c2ccc(N=C=S)cc21
inactive: Potency [1] | Potency [2] | Potency [9] | Potency [6] | Potency [7]

COc1cc2nc(N3CCN(C(=O)c4ccco4)CC3)nc(N)c2cc1OC
inactive: viability change, negative = cytotoxic [8] -2.7% [at 19 µM] | activity change, negative = cytotoxicity [2] -2.45% [at 19 µM] | activity, negative = inhibition [3] 3.26% [at 19 µM] | activation [4] 0.371% [at 19 µM] | activation [7] -0.792% [at 19 µM]

C/C=C/C=C/COC(=O)C(C)C
inactive: Potency [8] | Potency [3] | Potency [4] | Potency [9]

O=C1CCc2cc(OCCCCc3nnnn3C3CCCCC3)ccc2N1
inactive: Potency [1] | Potency [8] | Potency [2] | Potency [9]

CC[N+](CC)(CC)CCOC(=O)C(C1CCCC1)C1CCCC1
inactive: Potency [1] | Potency [8] | Potency [2] | Potency [9] | Potency [6]

O=c1c(O)c(-c2ccc(O)cc2O)oc2cc(O)cc(O)c12
inactive: Potency [8] | Potency [2] | Potency [3] | Potency [4] | Potency [9] | Potency [7]

Cc1c2ccccc2c(C)c2c1ccc1ccccc12
inactive: Potency [3]
active: Potency [1] 19.8 µM and 31.7 µM | Potency [2] 54.5 µM | Potency [4] 5.39 µM and 9.69 µM | Potency [9] 53.9 µM and 27.3 µM | Potency [5] 34.4 µM | Potency [7] 27 µM and 24.3 µM
24.1 µM (active) and inactive: Potency [6]

CCCCC(CC)CN1CN(CC(CC)CCCC)CC(C)(N)C1 (stereo unspecified)
inactive: Potency [1] | Potency [8] | Potency [2] | Potency [9] | Potency [5] | Potency [6]

CCCc1ccc(OCC(=O)N2CCN(C(=O)COc3ccc(CCC)cc3OC)CC2)c(OC)c1
inactive: Potency [1] | Potency [8] | Potency [3] | Potency [4] | Potency [6] | Potency [7]
active: Potency [5] 16.8 µM

Cc1cccc(C(=O)O)c1O
inactive: Potency [1] | Potency [8] | Potency [2] | Potency [9] | Potency [5] | Potency [6] | Potency [7]

Cc1ccc(O)c(O)c1
active: Potency [4] 47.2 µM | Potency [6] 13.3 µM
inactive: Potency [8] | Potency [2] | Potency [3] | Potency [5]

CN1CCCCC1CCN1c2ccccc2Sc2ccc(S(C)=O)cc21 (stereo unspecified)
inactive: Potency [1] | Potency [8] | Potency [2] | Potency [4] | Potency [7]

CC(C)=CCNc1ncnc2c1ncn2[C@@H]1O[C@H](CO)[C@@H](O)[C@H]1O
inactive: Potency [1] | Potency [9] | Potency [5] | Potency [7]
active: Potency [2] 3.35 µM | Potency [6] 5.96 µM

CC[N+](CC)(CC)CCOc1ccc(/C=C/c2ccccc2)cc1
inactive: Potency [1] | Potency [2] | Potency [3] | Potency [4] | Potency [9] | Potency [6] | Potency [7]

CN(C)Cc1cc(C(C)(C)C)c(O)c(C(C)(C)C)c1
inactive: Potency [1] | Potency [8] | Potency [2] | Potency [9] | Potency [6]

C#C[C@]1(OC(C)=O)CC[C@H]2[C@@H]3CCC4=C[C@@H](OC(C)=O)CC[C@@H]4[C@H]3CC[C@@]21C
inactive: Potency [1] | Potency [8] | Potency [2] | Potency [4] | Potency [9] | Potency [6] | Potency [7]
active: Potency [5] 21.1 µM

CC(C)=CCC1=C(O)c2ccccc2C(=O)C1=O
active: Potency [4] 27.1 µM | Potency [5] 2.42 µM
inactive: Potency [3] | Potency [6]

S=c1nccc[nH]1
inactive: Potency [1] | Potency [8] | Potency [2] | Potency [4] | Potency [9] | Potency [5] | Potency [6]

COC(=O)c1ccccc1C
inactive: Potency [1] | Potency [8] | Potency [2] | Potency [9] | Potency [5] | Potency [6] | Potency [7]

Oc1cc(Cl)cc(Cl)c1Cl
inactive: Potency [8] | Potency [2] | Potency [3] | Potency [4] | Potency [7]

CCc1oc2ccccc2c1C(=O)c1cc(I)c(O)c(I)c1
inactive: Potency [1] | Potency [8] | Potency [2] | Potency [9] | Potency [7]

COC(=O)Nc1nc2ccc(C(=O)c3ccccc3)cc2[nH]1
inactive: Potency [8] | Potency [2] | Potency [3] | Potency [9] | Potency [7]

Fc1ccc(C(c2ccc(F)cc2)N2CCNCC2)cc1
inactive: Potency [1] | Potency [2] | Potency [3] | Potency [4] | Potency [9] | Potency [7]
